Shiga inhibitor: inhibitors of Shiga toxin in Vero cells | Vero cells, Shiga toxin protein synthesis inhibition reporter | inhibition, % at 38.7 µM | actives 9.2% (n = 290,000) | AID 2315; in the data active means inhibition mostly above about 28%, no sharp cut-off; inactive means mostly below about 43%
Pf growth 96h: P. falciparum growth inhibition at 96 hours. actives 6.9% (n = 320,000). AID 504834. P. falciparum luciferase reporter growth, 96 h. Potency, µM (series often up to 28.7 µM), actives largely listed as inhibitors
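Readout is luminescence from an integrated firefly luciferase in P. falciparum. Red cells, 2% hematocrit and 0.05% parasitemia final, were cultured with compound through two parasite generations (96 hours) at 37 C, 5% CO2.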
Pf growth 48h: P. falciparum growth inhibition at 48 hours (one generation). actives 5.9% (n = 310,000). Potency, µM (top dose mostly 28.7 µM), most hits filed as inhibitors. P. falciparum luciferase growth in erythrocytes, 48 h
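In quantitative HTS format, infected erythrocytes bearing luciferase-reporter parasites were treated for a single generation at 37 C. Luminescence after adding detection reagent served as the growth measure.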
Cycloheximide cs: counter-screen hit for Shiga toxin inhibitors, cycloheximide. cell reporter, cycloheximide protein synthesis inhibition counterscreen. max response, %. actives 12% (n = 300,000). AID 2314; in the data active means max response mostly above about 13%, no sharp cut-off; inactive means mostly below about 14%; further: read at 38.3 µM for the half of the compounds with a filed dose
Each line names hits and unclear results; the compound was inactive in the other large screens. A selection: hits, their analogues and other compounds. The true share with any hit is near 21%. Unless noted, the call rests on the fitted dose curve; in most records, active means well fitted inhibition curve with a large enough effect; inconclusive means small, poorly fitted or top-dose-only effect, or another doubt; inactive means no such curve, though single readings can be large or run the other way.

Cc1cccc(NC(=O)c2cc(=O)c3ccccc3o2)c1	Cycloheximide cs 24
COc1cc(/C=N/NC(=O)c2ccccn2)ccc1OC(=O)c1ccccc1Br	Shiga inhibitor 70.9, Pf growth 96h 2.08µM, Cycloheximide cs 43.4
c1ccc(CNc2ccc3ccccc3n2)nc1	Cycloheximide cs 30 (no result: Pf growth 96h)
O=C(Nc1ccc(OCc2ccccc2)cc1)c1ccccc1	Cycloheximide cs 14
Cn1nc(C(=O)NC2CCCCC2)c2c1-c1ccccc1S(=O)(=O)C2	none
CCN(CC)c1ccc(C(=O)Nc2ccccc2)cc1[N+](=O)[O-]	Shiga inhibitor 66.9, Cycloheximide cs 37.1
Cc1c(-c2ccccc2)oc2c(C(=O)OCC(=O)Nc3ccc(C(N)=O)cc3)cccc2c1=O	none
COc1cc(C(=O)N2CCN(C/C=C/c3ccccc3)CC2)cc(OC)c1OC	Pf growth 96h inconclusive, Pf growth 48h inconclusive
CC1CCCCC1NC(=O)c1ccco1 (stereo not drawn)	Pf growth 48h inconclusive (no result: Shiga inhibitor, Cycloheximide cs)
COC(=O)c1ccc(CSc2nc3ccccc3c(=O)n2CC(C)C)o1	Pf growth 96h inconclusive
CCCCn1c(N)c(N(CCOC)C(=O)c2ccc(S(=O)(=O)N3CCCCC3)cc2)c(=O)[nH]c1=O	none (no result: Shiga inhibitor, Cycloheximide cs)
CCOc1ccc(CCNC(=O)COC(=O)CNS(=O)(=O)c2ccc(NC(C)=O)cc2)cc1OCC	Pf growth 96h 8.3µM, Pf growth 48h inconclusive (no result: Shiga inhibitor, Cycloheximide cs)
CN(C)/C=N/C(=S)Nc1ccc(Cl)cc1Cl	Shiga inhibitor 74, Cycloheximide cs 57
Cc1ccnc(NC(=O)c2cc3cc(F)ccc3s2)c1	Shiga inhibitor 83, Cycloheximide cs 45
CCc1c(C)nc2[nH]nc(-c3ccccc3)n2c1=O	Cycloheximide cs 15
N/C(=N\OC(=O)C1CC1)c1ccc([N+](=O)[O-])s1	Pf growth 96h 6.6µM, Pf growth 48h inconclusive
CCOC(=O)c1cccc(N2C(=O)C3C4C=CC(CC4)C3C2=O)c1 (stereo not drawn)	none
O=C(N/N=C/c1c[nH]c2ccc(Br)cc12)c1ccncc1	none
C/C=N/NC(=O)c1cc(Br)ccc1O	none
COc1ccc(C(C[N+](=O)[O-])c2c(C)[nH]c3ccccc23)cc1OC (stereo not drawn)	Pf growth 96h inconclusive, Pf growth 48h 2.1µM
Cc1cc(C)c2c(n1)SCC(=O)N2CC(=O)Nc1ccc(F)cc1	none
Cn1c(=S)n(/N=C/c2cccs2)c2ccccc21	Shiga inhibitor 46.1, Cycloheximide cs 25.3
Cc1cc(N2C(=O)C(O)=C(C(=O)c3cccs3)C2c2cccc(Br)c2)no1 (stereo not drawn)	Pf growth 96h inconclusive
CCOC(=O)CC1=CC(C)(CC(=O)OCC)C(C#N)(C#N)C(N)=C1C#N (stereo not drawn)	none
CCSC[C@H](NC(=O)[C@H](C)NC(=O)[C@@H](N)Cc1ccc(O)cc1)C(=O)N[C@@H](CC(=O)O)C(=O)N[C@H](C(=O)N[C@@H](C)C(=O)N[C@H](C(=O)N[C@@H](CSCC)C(=O)N[C@H](C(=O)N[C@H](C(=O)N[C@@H](Cc1cnc[nH]1)C(=O)N[C@@H](CCCNC(=N)N)C(=O)N[C@@H](CC(C)C)C(=O)N[C@@H](C)C(=O)NCC(=O)N[C@@H](CC(C)C)C(=O)N[C@@H](CC(C)C)C(=O)N[C@@H](CO)C(=O)N[C@@H](CCCNC(=N)N)C(=O)N[C@@H](CO)C(=O)NCC(=O)NCC(=O)N[C@H](C(=O)N[C@H](C(=O)N[C@@H](CCCCN)C(=O)N[C@@H](CC(N)=O)C(=O)N[C@@H](CC(N)=O)C(=O)N[C@@H](Cc1ccccc1)C(=O)N[C@H](C(=O)N1CCC[C@H]1C(=O)N[C@H](C(=O)N[C@@H](CC(N)=O)C(=O)N[C@H](C(=O)NCC(=O)N[C@@H](CO)C(=O)N[C@@H](CCCCN)C(=O)N[C@@H](C)C(=O)N[C@@H](Cc1ccccc1)C(N)=O)C(C)C)[C@@H](C)O)C(C)C)C(C)C)C(C)C)[C@@H](C)O)C(C)C)[C@@H](C)O)[C@@H](C)O	none (no result: Pf growth 96h, Pf growth 48h)
Cc1c(Cl)cccc1NC(=O)CC(Cc1ccccc1)C(=O)O (stereo not drawn)	none
Cc1ccc(S(=O)(=O)N2CCN(C(=O)Cc3ccccc3)CC2)cc1C	Pf growth 96h inconclusive (no result: Shiga inhibitor, Cycloheximide cs)
O=C(NCc1ccccc1)c1nnc(CS(=O)(=O)c2ccccc2)o1	Pf growth 48h inconclusive
COc1ccc(OC)c(/C=C/C(=O)c2ccc3c(c2)OCCO3)c1	Shiga inhibitor 26, Cycloheximide cs 25
CN(C)/C=C/C(=O)c1ccc(Cl)cc1	none
Cc1ccc(C2CC(=O)Oc3cc(C)c(Cl)c(C)c32)cc1 (stereo not drawn)	none (no result: Pf growth 96h, Pf growth 48h)
CCOc1ccc(/C=N/NC(=O)c2ccccc2C)cc1CN1CC2CC(C1)c1cccc(=O)n1C2 (stereo not drawn)	Pf growth 96h inconclusive, Pf growth 48h 3.7µM (no result: Shiga inhibitor, Cycloheximide cs)
Cc1cc(C)nc(NCCC(=O)O)n1	none
CCNC(=S)NNC(=O)c1ccoc1C	Pf growth 96h inconclusive
O=C(N/N=C/c1cn(-c2ccccc2)nc1-c1cccnc1)c1cccnc1	Pf growth 96h inconclusive, Pf growth 48h inconclusive
CC(C)(C)c1ccc(NC(=S)NCCc2ccccn2)cc1	Pf growth 96h inconclusive, Cycloheximide cs 17.1
CC(C)(C)C(=O)c1sc(Nc2ccccc2)nc1N	Shiga inhibitor 68.4, Pf growth 48h inconclusive, Cycloheximide cs 59.0
CN(C(=O)c1ccccc1C(=O)OCC(=O)c1ccc(F)cc1)c1ccccc1	Pf growth 96h inconclusive, Pf growth 48h 8.3µM (no result: Shiga inhibitor, Cycloheximide cs)
COc1ccc(Cl)cc1NC(=O)C(OC)c1ccccc1 (stereo not drawn)	none
Cc1nn(C(C)C(=O)NCCN2CCCC2)c(=O)c2c1sc1ccccc12 (stereo not drawn)	Pf growth 96h inconclusive
COc1ccc(C(=O)Nc2ccc3c(c2)n(C)c(=O)n3C)cc1OC	none
COc1ccc(-c2nc(CSCC(=O)NCC3CCCO3)c(C)o2)cc1OC (stereo not drawn)	Pf growth 96h 14.7µM
O=C1c2ccccc2NC(c2ccc(O)cc2)N1c1ccccc1 (stereo not drawn)	Shiga inhibitor 58, Pf growth 96h inconclusive, Cycloheximide cs 36
O=C(N/N=C/c1ccc[nH]1)c1ccc(Cl)cc1	Shiga inhibitor 39, Cycloheximide cs 34
CCOc1cc(/C=N\NC(=O)c2ccc(NC(=O)C(C)(C)C)cc2)ccc1OC(=O)c1ccc(OC)cc1	none (no result: Pf growth 48h)
O=C(COC(=O)c1ccc2c(c1)C(=O)N(Cc1ccco1)C2=O)NCC(F)(F)F	none
COc1ccccc1C(=O)Nc1cccc2c1CCCC2	Pf growth 96h inconclusive
O=C(Nc1ccccc1-c1ccccc1)c1ccccc1	Pf growth 96h inconclusive
Fc1ccc(Cn2nnc(-c3ccc(Cl)cc3)n2)cc1	Shiga inhibitor 56, Cycloheximide cs 34
Cc1ccc(C2(C)NC(=O)N(CC(=O)NCc3ccccc3Cl)C2=O)cc1 (stereo not drawn)	Cycloheximide cs 11.6
CCOC(=O)C1CCCc2c1[nH]c1c(C(=O)O)cccc21 (stereo not drawn)	none
COc1ccc(C(=O)NCCc2ccc(C(F)(F)F)cc2)cc1S(=O)(=O)N1CCOCC1	Pf growth 48h inconclusive (no result: Shiga inhibitor, Cycloheximide cs)
COc1ccccc1N1CCN(S(=O)(=O)c2ccc(NC(C)=O)cc2)CC1	Pf growth 48h inconclusive
CCc1cc(Br)ccc1NC(=S)NCCc1ccccc1	Pf growth 96h inconclusive, Pf growth 48h inconclusive
CCn1cc(C(=O)NCc2ccncc2)c(=O)c2cc(F)c(N3CCN(C(=O)c4ccco4)CC3)cc21	Pf growth 96h 10µM, Pf growth 48h 6.6µM
Cc1cccc(NC(=S)NCc2ccccc2Cl)c1C	Pf growth 96h inconclusive, Pf growth 48h inconclusive
Cc1cc(C)cc(NC(=S)NCc2cccn2C)c1	Pf growth 96h inconclusive, Pf growth 48h inconclusive
Cc1cc(NCc2ccccn2)nc2ccccc12	Pf growth 96h inconclusive, Cycloheximide cs 21 (no result: Pf growth 48h)
CCn1c(SCC(=O)NCCCN2CCCC2=O)nnc1-c1cccc(C)c1	none (no result: Shiga inhibitor, Cycloheximide cs)
C[C@H]1C[C@@H](C)C(=O)[C@@H]([C@H](O)CC2CC(=O)NC(=O)C2)C1	Pf growth 96h inconclusive, Pf growth 48h 0.033µM
C=CCn1c(SCC(=O)NC(N)=O)nnc1-c1cc2c(s1)CCC(CC)C2 (stereo not drawn)	none

From PubChem
